According to PubChem BioAssay (NCI):
Compounds without any hit were thinned out: in the full panel of roughly 83,000, 20% have a hit.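 Each cell line was grown in a 96-well plate and treated with one concentration of compound for 48 hours. Values below 10 were considered active.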 Unmarked numbers belong to inactive results. The source made the active and inactive calls.

Experiments:
Test in all cases: NCI-60 one-dose screen, 48 h (100 = growth as untreated, 0 = no growth, -100 = all killed)
Conditions in all cases: 10 µM unless noted
NCI-H23 lung = test system: NCI-H23 lung
NCI-H226 lung = test system: NCI-H226 lung
NCI-H322M lung = test system: NCI-H322M lung
NCI-H460 lung = test system: NCI-H460 lung
HOP-92 NSCLC = test system: HOP-92 NSCLC
A549/ATCC NSCLC = test system: A549/ATCC NSCLC
786-0 renal = test system: 786-0 renal
COLO 205 colon = test system: COLO 205 colon
DU-145 prostate = test system: DU-145 prostate
K-562 leukemia = test system: K-562 leukemia
MALME-3M melanoma = test system: MALME-3M melanoma
MDA-MB-231 breast = test system: MDA-MB-231 breast
RXF 393 renal = test system: RXF 393 renal
SF-268 CNS = test system: SF-268 CNS
SF-295 CNS = test system: SF-295 CNS
SF-539 CNS = test system: SF-539 CNS
UACC-257 melanoma = test system: UACC-257 melanoma
M14 melanoma = test system: M14 melanoma
NCI-H522 lung = test system: NCI-H522 lung
HOP-62 NSCLC = test system: HOP-62 NSCLC

Structure (SMILES)	growth (NCI-H23 lung)	growth (NCI-H226 lung)	growth (NCI-H322M lung)	growth (NCI-H460 lung)	growth (HOP-92 NSCLC)	growth (A549/ATCC NSCLC)	growth (786-0 renal)	growth (COLO 205 colon)	growth (DU-145 prostate)	growth (K-562 leukemia)	growth (MALME-3M melanoma)	growth (MDA-MB-231 breast)	growth (RXF 393 renal)	growth (SF-268 CNS)	growth (SF-295 CNS)	growth (SF-539 CNS)	growth (UACC-257 melanoma)	growth (M14 melanoma)	growth (NCI-H522 lung)	growth (HOP-62 NSCLC)
Cc1cc(Nc2ccc(Cl)c(Cl)c2)nc(N)n1	89.5%	92%	110%	94.3%	97.7%	71.8%	78.9%	107%	94.3%	87.4%	121%	101%	72.9%	95.2%	96.8%	99.9%	77.1%	91.6%	–	–
COc1cc(NS(C)(=O)=O)ccc1Cc1c2ccccc2nc2ccccc12	11.2%	-17.5% (active)	75.2%	-1.15% (active)	21.2%	-11.8% (active)	-10.6% (active)	29.8%	11%	18.2%	14.8%	53.2%	-13.4% (active)	22.4%	3.77% (active)	-28.5% (active)	25%	10%	43.2%	–
CC(=O)Cc1cccnc1	96.5%	95.4%	102%	105%	102%	101%	103%	115%	110%	86.7%	103%	99.9%	103%	104%	99.2%	102%	96.8%	101%	96.3%	–
CC1CCC(C(C)C)C(NN)C1 (configuration not stated)	–	88%	91.2%	108%	110%	80.6%	98.8%	103%	109%	92.2%	112%	108%	115%	107%	107%	103%	78.6%	102%	70.9%	96%
O=C(NCCNc1nccc(-c2c(-c3cccc(O)c3)nc3sccn23)n1)c1ccccc1O	–	80.5%	72.3%	57%	59.9%	43.3%	64.6%	66.5%	67.2%	40.5%	14.6%	48.4%	50.9%	62.5%	46.4%	61.9%	14.8%	16.7%	29%	114%
COc1cc(/C=C/C(=O)c2c(C)n([O-])c3cc(C)c(C)cc3[n+]2=O)cc(OC)c1OC	–	82.8%	67.6%	35.4%	41.5%	65.9%	23.1%	70.1%	50.5%	21.7%	86%	67.8%	54.2%	79.9%	71.7%	80.2%	100%	48.7%	33.6%	74.6%
O=C1c2ccccc2C(=O)c2c(NCCN=Cc3c(O)ccc4ccccc34)cccc21	–	91.7%	91.4%	88.7%	37.9%	19.9%	–	85.3%	51.7%	77.7%	113%	84.4%	–	82.3%	65.1%	91.4%	-5.35% (active)	65.8%	84.7%	47%
Nc1nc(=S)ss1	–	103%	100%	110%	98.7%	97.5%	107%	112%	116%	98.1%	111%	112%	101%	108%	102%	111%	90.2%	101%	94.2%	–
CCN1CCN(Cc2ccc(NC(=O)Nc3cccc(-n4ccc5c(NC(=O)c6ccccc6)nccc54)c3)cc2C(F)(F)F)CC1	–	99.5%	101%	96.3%	60.5%	86.9%	108%	65.7%	88.8%	49.3%	64%	82%	79.5%	85.3%	55.7%	81.1%	73.9%	76%	45.6%	72.6%
